An excerpt weighted towards active compounds, which were near 4.7% of everything screened.
TWEAK-Fn14 inh: inhibitors of TWEAK-Fn14 signaling, primary screen, luciferase reporter cells, uHTS | hit rate 2% among 360,000 | inhibition, % at 10 µM | TWEAK-stimulated Fn14 reporter cells, luciferase luminescence, 8 h | AID 1159606, 2016; in the data active = inhibition above about 50%
HSP90 inh: HSP90 inhibitors, primary screen, cell lysate, luminescence; Heat shock protein HSP 90 (rabbit reticulocyte lysate; luciferase refolding); hit rate 0.91% among 290,000; Rabbit reticulocyte lysate, luciferase refolding luminescence, 3 h; inhibition, % at 5.6 µM;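 active = inhibition above the screen-wide mean plus 3 SD, computed separately per campaign, cut at about 16% in these data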;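 note: 0% = DMSO wells and 100% = 60 µM geldanamycin wells; inhibitors lower the luminescence because luciferase stays unfolded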
LMP1 NFkB inh: EBV LMP1-driven NF-kappaB luciferase reporter inhibitors, primary screen, cell-based, luminescence, single point; LMP1-induced NF-kappaB luciferase reporter cells; inhibition, % at 12.5 µM; hit rate 0.69% among 350,000; in the data active = inhibition above about 41%;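 note: 0% = neutral control wells and 100% = reference inhibitor control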
TROY signal inh: inhibitors of TROY-driven NF-kB signaling, primary screen, Q293 LMP1-TROYcd cells, NF-kB luciferase, uHTS; AID 1347056, 2019; Q293 LMP1-TROYcd NF-kB luciferase reporter, 4 h; hit rate 0.98% among 360,000; inhibition, % at 10 µM;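 active = compounds whose plate-normalised and pattern-corrected inhibition of the luciferase reporter signal at the single screening dose is 50% or more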
HSF1 activator: HSF-1 activators, primary screen, NIH3T3-HGL cells, MG132 stress, luminescence, single point; NIH3T3-HGL HSF-1 luciferase reporter, 8 h; 100% = twice DMSO control signal; activation, % at 9 µM; hit rate 1.7% among 300,000; AID 504408, 2011;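 active = mean replicate activation of at least 50% with a set share of replicates each reaching 50%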;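 note: 0% = median of the neutral control wells and 100% = twice that signal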
HSF1 inhib: HSF1 inhibitors in luciferase reporter cells, primary screen, cell-based, NIH3T3, luminescence; NIH3T3-HGL HSE-luciferase, MG132-induced, luminescence 8 h; active compounds read low; activity change, negative = inhibition, % at 7.5 µM (by protocol); hit rate 0.77% among 300,000; AID 2098, 2009;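 active = more than half of replicate wells show activity change below -50%, luminescence cut by over half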;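 note: luciferase reports HSF-1 transcriptional activity via heat shock element; 0% = median of DMSO wells and -100% = zero luminescence signal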
The depositor's hits bear a star; · = no result given.

SMILES	TWEAK-Fn14 inh	HSP90 inh	LMP1 NFkB inh	TROY signal inh	HSF1 activator	HSF1 inhib
O=C1CN(C(=O)c2ccc(Br)o2)C(c2ccccc2)c2cc(Cl)ccc2N1 (stereo not given)	15	2	-7	7	29	16
O=C(CC[C@H]1O[C@@H](n2ccc(=O)[nH]c2=O)[C@H](O)[C@@H]1O)NCCN1CCOCC1	6	·	·	5	·	·
CC1(C(=O)Nc2ccc3[nH]ncc3c2)CCN1C(=O)C/C=C/c1ccccc1 (stereo not given)	4	·	·	7	·	·
COc1ccc(-c2csc(N3C(=O)C4C5c6ccccc6C(c6ccccc65)[C@@H]4C3=O)n2)cc1 (stereo not given in full)	7	0	0	-12	-7	-5
COC(=O)C1=CN(Cc2ccc(OC)c(OC)c2)C=C(C(=O)OC)C1c1ccccc1F	-38	2	7	17	-61	-55*
O=C(CSCC(=O)Nc1ccccc1)N/N=C/c1c(O)ccc2ccccc12	12	-8	51*	6	1	-3
Cc1noc(/C=C/N(C)C)c1S(=O)(=O)N1CCN(c2ccc(F)cc2)CC1	14	-3	1	21	-69	-62*
S=C(Nc1ccc(Oc2ccc(NC(=S)NC3CCCCC3)cc2)cc1)NC1CCCCC1	38	1	14	9	-10	4
CC(=O)Nc1cccc(-c2ccnc3c2CC(C)(C(=O)Nc2cccnc2)O3)c1 (stereo not given)	-6	·	·	-13	·	·
CC1=CNC(=O)CC(C)(C)C1	10	·	·	5	·	·
CCOC(=O)N1CCc2cc(OC)c(OC)c3c2c1cc1cc(OC)c(OC)cc13	54*	·	1	15	·	·
Cn1c(N)c(C(C[N+](=O)[O-])c2ccccc2Cl)c(=O)n(C)c1=O (stereo not given)	99*	·	8	12	-1	1
Cc1ccc(C(=O)/C=C\C(=O)c2ccc(C)cc2)cc1	28	4	2	-75	294*	231
COc1ccc(-c2c(C)nc3c(-c4ccccn4)cnn3c2N)cc1	56*	14	-71	59*	-9	-13
CCCCNc1c(CC(C)C)nc2nc(C)cc(C)n12	3	·	·	-11	·	·
Cc1ccc(-c2cc(C(=O)N3CCN(c4ncccn4)CC3)c3cc(Br)ccc3n2)o1	21	4	-9	-6	76*	47
C[C@@H]1CN([C@@H](C)CO)C(=O)CCCn2cc(nn2)CO[C@H]1CN(C)S(=O)(=O)c1ccc2ccccc2c1	4	·	1	-2	·	·
CCOC(=O)c1sc(NC(=O)c2ccc(S(=O)(=O)N3CCCCC3)cc2)nc1-c1ccccc1	71*	-1	-9	17	-6	-3
O=C(O)CCN1C(=O)C2C3c4ccccc4C(c4ccccc43)C2C1=O (stereo not given)	-3	2	50*	6	-8	-7
CNc1ncnc2c1ncn2[C@H]1CN(Cc2ccc(-c3ccccc3)cc2)C[C@@H](CO)O1	20	·	·	9	·	·
Cc1nc(NC(=O)c2ccccc2)sc1-c1cc(C(=O)N2CCOCC2)nn1Cc1ccccc1	6	·	12	-2	·	·
CCCNC(=O)C1(C)CCCN(C(=O)c2ccc(C)c(F)c2)C1 (stereo not given)	4	·	·	-2	·	·
Cc1ccc(-n2nnc(-c3cccnc3)n2)cc1	2	·	-14	-47	30	18
O=C(COC(=O)c1ccccc1NS(=O)(=O)c1cccs1)NCC12CC3CC(CC(C3)C1)C2	30	0	-11	61*	4	6
Cc1ccc(S(=O)(=O)Nc2ccc(Cl)cc2)cc1NC(=O)c1cc2c(s1)CCCC2	72*	-3	-6	62*	26	17
Cc1cc(NC(=O)CS(=O)(=O)c2cn(Cc3cccc(C(F)(F)F)c3)c3ccccc23)no1	26	·	·	36	·	·
CCOC(=O)N1CCN(C(=O)CS(=O)(=O)c2cn(Cc3ccc(F)cc3)c3ccccc23)CC1	-3	·	2	-15	96*	70
CN(C)c1ccc(-c2csc(C(C)(O)c3cccc(F)c3)n2)cc1 (stereo not given)	-29	·	·	-11	·	·
